# In the supplement of paper PMC3334620:
# Whole data set: some 33,000 sequences, median “E-score (-0.5 to 0.5)” near -0.053, cut for the highest 2% near 0.37. Shown is part of a subset that was picked to be rich in the highest values.
# Molecular target: Hap1 (UniProt P0CE41)
# Experiment: PBM E-score (8-mer binding enrichment) (E-score (-0.5 to 0.5)); higher = stronger / more preferred TF binding
# Conditions: protein concentration: 200 nM; construct: GST-DNA-binding domain
# Experimental: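 Universal 'all 10-mer' protein binding microarrays (Agilent AMADID 015681) probed with GST-tagged S. cerevisiae TFs (full-length or DBD) made by in vitro transcription/translation (PURExpress), about 100-200 nM. Bound TF was detected with fluorescent anti-GST. Each ungapped 8-mer (which stands for itself and its reverse complement) is scored by the PBM enrichment score (E-score), a modified Wilcoxon-Mann-Whitney statistic from -0.5 to +0.5, computed with the Universal PBM Analysis Suite. Scale: above 0.35 generally sequence-specific binding.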
# UniProt P0CE41, sequence (P0CE41 whole entry): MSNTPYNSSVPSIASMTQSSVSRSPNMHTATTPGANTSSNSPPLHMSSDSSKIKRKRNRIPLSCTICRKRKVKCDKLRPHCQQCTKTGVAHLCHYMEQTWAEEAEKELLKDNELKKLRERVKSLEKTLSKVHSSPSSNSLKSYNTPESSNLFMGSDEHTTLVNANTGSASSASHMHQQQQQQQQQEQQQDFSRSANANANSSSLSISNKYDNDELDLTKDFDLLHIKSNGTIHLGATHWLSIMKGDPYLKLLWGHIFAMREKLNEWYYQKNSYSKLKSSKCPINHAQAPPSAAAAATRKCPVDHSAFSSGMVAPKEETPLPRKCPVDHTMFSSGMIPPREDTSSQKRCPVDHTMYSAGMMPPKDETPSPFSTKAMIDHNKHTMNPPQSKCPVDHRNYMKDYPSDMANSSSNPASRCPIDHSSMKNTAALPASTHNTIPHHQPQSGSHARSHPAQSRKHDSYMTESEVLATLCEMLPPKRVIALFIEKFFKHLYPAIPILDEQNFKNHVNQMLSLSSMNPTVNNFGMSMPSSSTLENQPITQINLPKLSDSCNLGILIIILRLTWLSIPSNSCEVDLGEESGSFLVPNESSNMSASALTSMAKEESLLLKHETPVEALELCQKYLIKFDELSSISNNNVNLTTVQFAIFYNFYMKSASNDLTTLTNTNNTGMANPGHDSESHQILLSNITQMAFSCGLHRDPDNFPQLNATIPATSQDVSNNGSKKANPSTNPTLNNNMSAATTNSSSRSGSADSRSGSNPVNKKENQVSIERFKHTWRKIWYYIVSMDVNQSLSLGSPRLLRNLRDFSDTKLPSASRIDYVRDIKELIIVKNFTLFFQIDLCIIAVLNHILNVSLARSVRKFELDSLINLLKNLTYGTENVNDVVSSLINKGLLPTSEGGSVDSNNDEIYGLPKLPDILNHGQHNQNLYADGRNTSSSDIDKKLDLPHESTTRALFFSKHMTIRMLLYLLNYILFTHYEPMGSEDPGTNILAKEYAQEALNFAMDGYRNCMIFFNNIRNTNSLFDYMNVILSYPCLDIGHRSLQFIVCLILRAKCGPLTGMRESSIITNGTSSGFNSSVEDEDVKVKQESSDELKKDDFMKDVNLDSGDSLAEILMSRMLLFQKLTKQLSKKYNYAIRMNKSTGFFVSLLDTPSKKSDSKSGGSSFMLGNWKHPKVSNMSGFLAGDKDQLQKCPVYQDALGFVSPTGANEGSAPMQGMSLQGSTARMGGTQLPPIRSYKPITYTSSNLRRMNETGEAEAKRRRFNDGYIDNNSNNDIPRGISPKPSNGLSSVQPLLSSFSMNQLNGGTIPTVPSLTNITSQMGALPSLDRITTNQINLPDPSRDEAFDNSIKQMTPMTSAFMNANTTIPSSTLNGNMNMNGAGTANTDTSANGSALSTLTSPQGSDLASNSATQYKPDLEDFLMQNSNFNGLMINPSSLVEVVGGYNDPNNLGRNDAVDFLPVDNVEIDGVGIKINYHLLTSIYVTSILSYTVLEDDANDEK
row,Sequence,PBM E-score
1,TAGTCCGA,0.42
2,CGGCGTTA,0.476
3,AACCGGAT,0.286
4,AAATTCCA,0.0643
5,CGGGCAAA,0.249
6,GCTCCTAC,-0.0888
7,ATAGCCGC,0.232
8,ATTTTCGC,0.0139
9,CCCTCCGG,0.331
10,AGATACAC,-0.0669
11,GGGTCTTA,0.0728
12,AGTCCTAT,-0.0943
13,ATGTGACG,-0.166
14,CAAAGCAC,-0.138
15,AGGCCGGA,0.336
16,CCGGACTC,0.361
17,CTAAATCA,-0.138
18,GCCGGGCC,0.221
19,CCCCGCAA,0.258
20,ACCGGAAG,0.333
21,CATCCGCA,0.224
22,AGTCCAAG,-0.404
23,GTTCGGAA,0.312
24,CGACCTTC,0.0839
25,GTCCGGGA,0.38

row,Sequence,PBM E-score
1,GCCCGGTA,0.38
2,AGGTTCGA,-0.0833
3,ACTCCCGG,0.378
4,TACCCCGA,0.398
5,CGATTTAA,0.0314
6,TGTCCTAA,-0.338
7,ATCGGTCC,0.374
8,ACGCCCGA,0.371
9,CTATCTCC,0.358
10,AAACCCTA,-0.136
11,ATTTTTGA,-0.132
12,ACCCCGAA,0.377
13,ATATCGCC,0.414
14,CATAGAAG,-0.0619
15,AAACCCGC,0.335
16,TAGTAGCA,-0.123
17,ACTCCCCG,0.283
18,GCTTTCCA,-0.11
19,CTCGGGTA,0.264
20,TCGATAAA,0.146
21,ATCAACAT,-0.109
22,AGACCGGC,0.235
23,ACTCGGCC,0.361
24,CGCCGACA,0.215
25,AGGAATGC,-0.253

row,Sequence,PBM E-score
1,AGCCGGTA,0.414
2,GCGGCTCA,0.073
3,ACTGTCAG,-0.224
4,CTTCCGGC,0.275
5,TGACAGAA,-0.247
6,TATCCGGA,0.428
7,GGGAATAC,0.181
8,AACGGAAT,0.306
9,ATTCCGGG,0.374
10,ATGGCTCA,-0.343
11,AAAACCCG,0.4
12,ACCTTGCC,-0.132
13,GGAGTATA,0.206
14,TGATTTAA,0.0921
15,CGGATCCG,0.401
16,CTTCGACA,-0.309
17,AGAGCGGA,0.13
18,GCGCCGGA,0.368
19,CGTTGGTC,-0.0912
20,AACCGATT,0.263
21,AGCCGATC,0.245
22,CAGATAGG,-0.142
23,AACCGGAG,0.425
24,CAAGATAA,-0.0149
25,GAGGCATA,0.00364

row,Sequence,PBM E-score
1,GCTCTACA,-0.124
2,ATTTCGGA,0.415
3,ATAAGCCG,0.3
4,CTAGCGTC,-0.0893
5,CACCGATA,0.375
6,CGCCGGAG,0.399
7,TCGACCGA,0.393
8,CTCTCCGC,0.0772
9,GACCGACA,0.359
10,GGTAGGAC,0.0611
11,GACGGAGA,0.318
12,ACGAGATC,-0.15
13,CCACATCA,-0.064
14,ACGCGAAA,-0.00838
15,CGATAAGA,0.291
16,GTGCTTTA,-0.0684
17,ACGGACCG,0.328
18,AAATCCCT,-0.166
19,CAAATAAG,0.0685
20,ACTAGGTC,-0.0578
21,GCCCAAGA,-0.22
22,GACATCCA,-0.175
23,AGGGCCGG,0.326
24,CCTATCAG,-0.147
25,ATGTCCCC,0.0493

row,Sequence,PBM E-score
1,GAGCGCGA,0.0945
2,CATGTCCC,-0.054
3,AATACCGT,0.252
4,CTCACAGA,-0.242
5,GCTCAGTA,-0.239
6,CAGATACG,0.0074
7,CATCTTTC,-0.224
8,CCGCCCGG,0.411
9,GGAAACCA,-0.0131
10,CACCGGCA,0.201
11,AGATCACG,-0.113
12,ACCTCGAA,-0.135
13,ACCAGTTA,-0.225
14,CCCGGCTA,0.344
15,TATCAGAA,0.0826
16,CCCCTTAC,-0.132
17,GTCCGGAA,0.416
18,AGGAGGCC,-0.254
19,AGTTCCGG,0.394
20,GCCGAGGA,0.294
21,ACGATCGG,0.258
22,GAACGCAA,-0.0397
23,AACGCCGC,0.355
24,CCGGTATC,0.433
25,GATCCGCA,0.253

row,Sequence,PBM E-score
1,GGAAATAA,0.413
2,AAGGGTCG,0.0795
3,ATCAGAGC,-0.0942
4,AGGACCGA,0.311
5,GAGGACGC,-0.0224
6,ACTGGTAG,-0.206
7,TACCGGTA,0.441
8,GCCTCGGA,0.331
9,AACTCAGG,-0.116
10,ATTACCGA,0.348
11,ATCACGGC,0.134
12,CGGCGCCA,0.246
13,CTATTTCC,0.397
14,AGCTCGGG,0.363
15,CGGGCGAA,0.375
16,GACCTCTC,0.0308
17,ATCCGACC,0.307
18,CTCCGATC,0.311
19,CGGATCCC,0.28
20,TACCGAAA,0.188
21,TGCGAGAA,-0.143
22,ACCAGTGA,-0.18
23,CGATATCA,0.234
24,AGGATATC,0.155
25,ATCGGCAC,0.315

row,Sequence,PBM E-score
1,TGAAGGCA,-0.35
2,CGGCGATA,0.472
3,ACGGAATC,0.28
4,CGCCCGAA,0.294
5,AAGTCCAA,-0.00743
6,AAACCCCA,-0.134
7,AACGGCCA,0.183
8,ACTCCCGA,0.2
9,CGTGGTTA,-0.251
10,AGCCGGGC,0.173
11,GGGGTTTA,0.266
12,AATGCCGG,0.384
13,GATCCGTA,0.225
14,GCATAGAC,-0.19
15,CTAACGGA,0.38
16,GGAAGCCA,-0.0815
17,GCCCGGCA,0.25
18,CGGAAAAC,0.346
19,AACCAAGT,-0.152
20,CAACGCCG,0.264
21,ACTTCGGG,0.247
22,CCCTCGGA,0.373
23,CACCGAAC,0.194
24,CCCGGAGC,0.354
25,ACGTACTG,-0.144

row,Sequence,PBM E-score
1,CCGGCCCA,0.231
2,CCTCCGGC,0.399
3,ACTAAACG,-0.112
4,CAGGACCG,-0.00407
5,CATGTCCG,0.372
6,ACATCCGA,0.382
7,ATCCGAAT,0.403
8,ACGAGAAA,-0.00338
9,CTGAGTTC,-0.0173
10,AACACCGC,0.278
11,ATCTAAAT,0.149
12,CACCCTAC,-0.27
13,AGGGAGAA,-0.0602
14,AATGCCTC,-0.116
15,CGCACACA,-0.0394
16,TACTGGGA,-0.0481
17,ATCAGTGC,-0.212
18,CTACATGA,-0.187
19,ATGTAGCG,-0.0634
20,CCGGCCAG,0.351
21,GCCCGGAA,0.402
22,ACGGCGAA,0.0956
23,ACTGAAGG,-0.129
24,CCCGCACC,0.151
25,CGGGCATA,0.386

row,Sequence,PBM E-score
1,AATTCCGG,0.451
2,CGGGATTA,0.454
3,CAGATTGA,-0.0798
4,CTCGGACA,0.415
5,CTACCATA,-0.191
6,GCCTGCAC,-0.137
7,GTGTCCGA,0.339
8,CCGCCCCG,0.347
9,ACGCCGTA,0.0761
10,CGGGATTC,0.292
11,ACTGAGCG,-0.284
12,CCGATATA,0.44
13,AGTACCCG,0.1
14,ATCCGGCA,0.329
15,CCTGGTGC,-0.0907
16,GCCGGCGA,0.364
17,ATGTCCGC,0.374
18,CACCGGTG,0.24
19,CCTAAAAA,0.00566
20,CTCAGCTA,-0.214
21,AAGCCGGC,0.399
22,ATTGCCGA,0.375
23,ACTCCGTG,0.292
24,ATCGGACC,0.4
25,CAGACCGA,0.278

row,Sequence,PBM E-score
1,TTCCGGAA,0.466
2,AAAACGGG,0.174
3,ACTCCGAC,0.353
4,AGGAACTA,-0.0416
5,CGGGAGAC,0.216
6,CGGATGTC,0.35
7,CCGATCGA,0.325
8,AGTTACCG,0.266
9,CTCCGGTA,0.439
10,AACTCGGA,0.345
11,ACGGCGGA,0.273
12,CTCGGTCC,0.35
13,CGGTGTTA,0.465
14,AATTCCTG,-0.0671
15,CGGTGATA,0.428
16,ACGAGCTA,-0.108
17,CTCCTGGA,-0.254
18,GCATATCA,0.0762
19,ACGGAACG,0.195
20,ACTCTTGG,-0.22
21,GGGACCGA,0.329
22,AGTCCCTC,-0.175
23,AGTTTCCG,0.39
24,GATCAAAC,-0.0316
25,CGTGAGAC,0.00208

row,Sequence,PBM E-score
1,CTTTCGGC,0.348
2,GGGTGATA,0.167
3,TCGCCCGA,0.362
4,CTCACCTA,-0.159
5,CCGGAAAC,0.426
6,CCGCCGCA,0.135
7,CATGTCTC,0.131
8,CTTTAACC,-0.0789
9,TATCCGAA,0.364
10,CAATTCGG,0.267
11,AAAGAGCC,-0.12
12,AAGAACTT,-0.101
13,ACAGTGCT,-0.138
14,GAACATGA,-0.0648
15,CCTTTGGA,-0.215
16,ATACTCCA,-0.15
17,ATTGGTTA,-0.094
18,AAACTACG,0.118
19,AGCGGAAC,0.243
20,CAACTGTA,-0.234
21,CAACGGGC,0.153
22,AGCCGGGG,0.268
23,CATCCGGA,0.423
24,CCCTCAAG,-0.233
25,AGGTGCTA,-0.132

row,Sequence,PBM E-score
1,AACGTTGT,-0.162
2,CGCGAATA,0.182
3,CGACCGTA,0.0335
4,ATTCTCCG,0.394
5,ACCTCGGG,0.26
6,ATTCCGTC,0.213
7,CCCACCGA,0.0319
8,ATGCGCTA,-0.0961
9,CGGCCGAC,0.415
10,GCGATATA,0.24
11,CGCCGGCA,0.349
12,CATTCAGA,-0.141
13,CCCCATCG,0.172
14,AAAACCCT,-0.0696
15,ACTGGGAG,-0.0791
16,GCGGAGTA,0.25
17,ACTCCTAT,-0.141
18,AGCCCCGG,0.373
19,ATCGCCGG,0.445
20,ACCTCCGT,0.286
21,CCAACTGA,-0.324
22,AATGCCGT,0.334
23,GCTCGGAA,0.335
24,CTCGCCGA,0.276
25,ATGCCGGA,0.4

row,Sequence,PBM E-score
1,GCGTCGGA,0.375
2,ACCTTGAG,-0.113
3,GTTCCGCA,0.209
4,TCCGGAAA,0.445
5,AATCCGCT,0.243
6,CCCCGTGC,0.269
7,CCGATTCG,0.347
8,GGGTAATA,-0.00588
9,AGATCGGA,0.376
10,ATGACCGG,0.276
11,CACCGGGA,0.261
12,ATCTACGG,0.299
13,GGGTGTTA,0.0847
14,GGGCATTA,0.0704
15,CAGGACGC,-0.246
16,TCGACCCA,-0.221
17,AGGGAATA,0.127
18,ACCGGAGA,0.43
19,ACGGCCGG,0.392
20,AGTTTGGA,-0.274
21,CCTCGGCG,0.37
22,GGTCCGCA,0.3
23,CCGGTAAC,0.36
24,GTCACGGA,0.371
25,CCGGTAAA,0.456

row,Sequence,PBM E-score
1,CGGGGTGA,0.214
2,AGCATATG,-0.278
3,CGGGCCGA,0.379
4,AATTTCCA,0.0738
5,GCTTGGGA,-0.149
6,GGATCCAC,0.059
7,AGTTATGG,-0.0493
8,CGGGCCCG,0.419
9,TGGGACCA,-0.19
10,ACACGGAT,0.209
11,GCGAGAAA,0.116
12,GTCGCCGA,0.246
13,TGGTACAA,-0.376
14,CGGAAAAG,0.343
15,CCGGAGGC,0.286
16,TCACTTAA,-0.167
17,ACCCCGGG,0.357
18,AGTTCCTG,-0.178
19,CTCCGCAC,0.0685
